This is an account of results in PubChem BioAssay AID977628 (Broad Institute, 2014).

The whole screen tested about 1,900 compounds, of which fewer than 10 were called active. Another 20% or so got no clear call; they are omitted.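 How the source made its calls: active means compound lowering the normal-ribosome reporter at least twice as much as the humanized-ribosome reporter, growth loss under a set limit; inconclusive means no clear call, values can overlap the other calls; inactive means the rest.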 Not all results are given here.

A short description of the test: growth of wild-type and h24-humanized E. coli strains – h24 mutant RFP vs wild-type GFP, cherry-pick, dose response (AID 977628). The note with it: E. coli WT GFP strain growth, fluorescence, 24 h; series mostly up to 50 µM.
As to `CCn1c(NC(=O)c2nn(C)cc2Br)nc2ccccc21`, the result was inactive. To `Cc1ccc(C(=O)NCC(=O)OCC(=O)Nc2cccc(S(=O)(=O)N3CCCC3)c2)cc1C` belongs “inactive”. In the case of `O=C(NCCc1ccccc1)c1cccc(NC(=O)c2ccccc2)c1`, the compound was classed as inactive.

Take `CNC(=O)c1ccsc1NC(=O)c1ccc(S(=O)(=O)N2CCc3ccccc32)cc1`: the outcome was inactive. To `O=C(N[C@@H](Cc1ccccc1)C(=O)OCc1ccccc1)c1nc[nH]c1C(=O)NC1CCNCC1` belongs “inactive”. As to `COc1ccccc1N1CCN(Cc2ccc(OC)c3ccccc23)CC1`, the compound was called inactive. Consider `Cc1n[nH]c(C)c1S(=O)(=O)N1CCCC(C(=O)Nc2ccc(Br)cc2)C1` (stereo not drawn), for which the compound was classed as inactive. In the case of `COc1ccccc1CC(=O)NCCc1c[nH]c2ccccc12` it was “inactive”. In the case of `CC(=O)Nc1ccc(CNc2nc(NCCN(C)C)nc3cc(-c4ccccc4)sc23)cc1` it was “inactive”; in that of `CC1CCCC(NC(=O)COC(=O)[C@@H]2CC(O)CN2S(=O)(=O)c2ccc3c(c2)OCCO3)C1C` (stereo partly drawn), “inactive”; in that of `CCc1cc2cc(OC)ccc2nc1SCC(=O)Nc1cc(OC)c(OC)cc1C(=O)O`, “inactive”. Regarding `Cc1ccc2c(N)c(C(=O)c3ccccc3)sc2n1`, the call was inactive.

In the case of `COc1ccc(C2=NN(C(=O)c3cccnc3)C(c3ccccc3)C2)cc1` (stereo not drawn), the result was inactive. To `Cc1ccc(-c2c[n+](CC(=O)Nc3ccccc3)c3n2CCC3)cc1` belongs “inactive”.

Turning to `Cc1ccc(OCCCC(=O)NC(C)c2ccccc2)c(C)c1` (stereo not drawn), the compound was called inactive.

With `O=C(NCc1ccc2c(c1)OCO2)c1sccc1Br`, the result was inactive. In the case of `Cc1cccc(NC(=O)c2nc(S(=O)(=O)Cc3ccccc3)ncc2Cl)c1` it was “inactive”.

For `Cn1cc(CCC(=O)NCc2ccc3c(c2)OCO3)c2ccccc21`, the compound was called inactive.

On to `Cc1ccc(S(=O)(=O)NC(C)C(=O)NCc2ccc(Cl)cc2)cc1` (stereo not drawn), for which the call was inactive. To `CCc1c(N=O)c(-c2ccccc2)n(O)[n+]1[O-]` belongs “inactive”; to `COc1ccc2c(c1)c1ncn(Cc3ccccn3)c(=O)c1n2C`, “inactive”.

`O=C(c1cccc(F)c1)N1CCN(c2ccc([N+](=O)[O-])c3cccnc23)CC1`: the compound was called inactive. Consider `C[C@@H]1CN([C@@H](C)CO)C(=O)c2cc(NS(=O)(=O)c3ccccc3)ccc2O[C@@H]1CN(C)Cc1ccc(C(=O)Nc2ccccc2N)cc1`, for which the result was inactive.
